Drawing on PubChem BioAssay (NCI), this text covers growth for 16 compounds.

Among the test systems are T-47D breast; BT-549 breast; MDA-MB-435 melanoma; SW-620 colon; HCT-116 colon; HCC-2998 colon; KM12 colon; MCF7 breast.
Holding throughout (experiment): NCI-60 one-dose screen, 48 h (100 = growth as untreated, 0 = no growth, -100 = all killed)
Common to all, as to settings: 10 µM unless noted

Each structure is given as a SMILES string. The panel holds about 83,000 compounds, 20% with a hit somewhere; the sample as a whole holds those more often.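 A percent growth of 40 corresponds to 60% growth inhibition; 0 means no net growth; -100 means all cells died. Active threshold: below 10.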 Values without a mark were called inactive. The source made the active and inactive calls.

With `Cc1c2cnccc2c(C)c2c1c1cc(C#N)ccc1n2C`, the growth in the experiment with T-47D breast was -1.04% (active); in the experiment on BT-549 breast, -62% (active); in the experiment with MDA-MB-435 melanoma it was -57.6% (active); in the experiment on SW-620 colon it was -0.262% (active); in the experiment with HCT-116 colon, -22.9% (active); with HCC-2998 colon it was -68.7% (active). In addition, the growth in the experiment on KM12 colon is 2.89% (active).

Take `Fc1ccc(CNc2c3ccccc3nc3ccccc23)c(F)c1`: the growth was 47.4% in the experiment on T-47D breast; 82.8% in the experiment on BT-549 breast; 66.5% in the experiment with MDA-MB-435 melanoma; 29.8% with SW-620 colon; 14.2% with HCT-116 colon; 41.3% in the experiment on HCC-2998 colon. Moreover, the growth in the experiment on KM12 colon was 60%.

Turning to `O=C(O)CCCN1C(=O)/C(=C/c2cn(-c3ccccc3)nc2-c2ccc([N+](=O)[O-])cc2)SC1=S`, the growth in the experiment with T-47D breast was 61.6%; with BT-549 breast, 55.1%; in the experiment with MDA-MB-435 melanoma, 48.6%; in the experiment on SW-620 colon it was 65.7%; in the experiment on HCT-116 colon it was 36.9%; in the experiment with HCC-2998 colon it was 64.6%. In addition, the growth in the experiment with KM12 colon is 54.1%.

Take `COc1ccc(/C=C/C(=O)c2ccc(Nc3ccnc4cc(Cl)ccc34)cc2)cc1`: the growth in the experiment with T-47D breast was 83.1%; in the experiment with BT-549 breast, 101%; with MDA-MB-435 melanoma it was 85.6%; with SW-620 colon, 93.7%; in the experiment with HCT-116 colon, 34%; in the experiment with HCC-2998 colon, 58.7%. Besides, in the experiment on KM12 colon, the growth is 154%.

For `CC(=O)c1c(C)nc(SCC(=O)Nc2cccc(O)c2)n1-c1ccc(Cl)cc1`, the growth was 95.9% with T-47D breast; 93.1% with BT-549 breast; 84.7% in the experiment with MDA-MB-435 melanoma; 87.3% in the experiment with SW-620 colon; 94.8% in the experiment on HCT-116 colon; 99.3% in the experiment on HCC-2998 colon. Besides, the growth in the experiment on KM12 colon was 93.7%.

As to `COc1cc2nc3cc([N+](=O)[O-])ccc3c(NCCNCC(C)O)c2cc1OC` (configuration not stated), the growth with T-47D breast is -7.36% (active); with BT-549 breast it was -40.5% (active); with MDA-MB-435 melanoma it was -87.6% (active); in the experiment with SW-620 colon it was -4.13% (active); in the experiment with HCT-116 colon, -18.8% (active); in the experiment with HCC-2998 colon, -47.8% (active). In addition, the growth with KM12 colon is -11.9% (active).

On to `C#CCNC(=O)[C@H](CC)[C@H]1CC[C@H](C)[C@H]([C@@H](C)[C@H](O)[C@H](C)C(=O)[C@H](CC)C2O[C@]3(C=CC(=O)[C@]4(CC[C@@](C)([C@H]5CC[C@](O)(CC)[C@H](C)O5)O4)O3)[C@H](C)C[C@@H]2C)O1` (some centres not stated), for which the growth in the experiment with T-47D breast was 41.9%; in the experiment on BT-549 breast, 40.9%; in the experiment on MDA-MB-435 melanoma it was -65.3% (active); in the experiment on SW-620 colon it was 30.8%; with HCT-116 colon, 25.9%; with HCC-2998 colon it was 85.4%. Also, the growth in the experiment with KM12 colon was 23.8%.

Turning to `Nc1c(C(=O)Nc2ccncc2)sc2nc3c(cc12)C(O)CCC3` (configuration not stated), the growth in the experiment on T-47D breast was 74.3%; with BT-549 breast, 113%; in the experiment on MDA-MB-435 melanoma it was 101%; in the experiment on SW-620 colon it was 99.7%; with HCT-116 colon, 83.4%; in the experiment with HCC-2998 colon, 96.7%. Moreover, in the experiment with KM12 colon, the growth is 109%.

On to `O=C(Nc1nc2ccccc2s1)c1ccc(F)cc1`, for which the growth in the experiment on T-47D breast is 55.3%; in the experiment with BT-549 breast, 109%; with MDA-MB-435 melanoma, 101%; with SW-620 colon, 112%; in the experiment with HCT-116 colon it was 92.8%; in the experiment on HCC-2998 colon it was 69.9%. Also, the growth in the experiment on KM12 colon is 52.8%.

Regarding `Fc1cccc(Oc2ccc(Nc3ncnc4ccc(OCCCN5CCOCC5)cc34)cc2Cl)c1`, the growth in the experiment with T-47D breast is 36%; in the experiment on BT-549 breast it was 79%; with MDA-MB-435 melanoma it was 54.3%; in the experiment on SW-620 colon, 61.1%; with HCT-116 colon, 69.4%; in the experiment on HCC-2998 colon it was 57%. Moreover, in the experiment with KM12 colon, the growth is 45.9%.

For the compound `O=S(=O)(NCCNc1nccc(-c2c(-c3ccc(F)c(O)c3)nc3sccn23)n1)c1ccc(O)cc1`, the growth in the experiment with T-47D breast is 6.97% (active); in the experiment with BT-549 breast it was 55.1%; in the experiment on MDA-MB-435 melanoma, 9.31% (active); in the experiment on SW-620 colon, 67.1%; with HCT-116 colon, 30.4%; with HCC-2998 colon, 76.5%. For the same compound, the growth with KM12 colon is 13.9%.

`CCc1ncnc2c1ccn2C(C)c1ccc(OC)c(F)c1` (configuration not stated): the growth was 36.1% with T-47D breast; 52.4% in the experiment with BT-549 breast; 6.71% (active) in the experiment on MDA-MB-435 melanoma; 27.7% with SW-620 colon; 18.8% with HCT-116 colon; 56.6% in the experiment on HCC-2998 colon. The growth in the experiment on KM12 colon was 27.8%.

Turning to `C=C1C(=O)O[C@H]2[C@H]1CC/C(COC(=O)/C=C\C(=O)NCc1ccc(Cn3c(=O)sn(CCI)c3=O)cc1)=C\CC[C@@]1(C)O[C@@H]21`, the growth with T-47D breast is 57.6%; in the experiment on BT-549 breast, 71.9%; in the experiment with MDA-MB-435 melanoma, 44.9%; in the experiment on SW-620 colon it was 8.21% (active); in the experiment on HCT-116 colon, 19%; in the experiment with HCC-2998 colon it was 83.9%. In the experiment on KM12 colon, the growth is 97.4%.

Consider `COc1ccc(Nc2ncc(Br)c(NCCCNC(=O)c3cccs3)n2)cc1`, for which the growth with T-47D breast is 46.2%; in the experiment with BT-549 breast, 45.6%; in the experiment on MDA-MB-435 melanoma, 59%; in the experiment on SW-620 colon, 24.7%; in the experiment on HCT-116 colon it was 26.2%; with HCC-2998 colon, 80.6%. Moreover, the growth in the experiment with KM12 colon is 20.6%.

For `COc1cccc(/C=C2\COc3ccc(O)c(O)c3C2=O)c1`, the growth with BT-549 breast was 15.6%; with MDA-MB-435 melanoma, -3.44% (active); with SW-620 colon it was 1.94% (active); with MCF7 breast, 17.6%; with HCT-116 colon, -7.55% (active); in the experiment with HCC-2998 colon, 19.8%. The growth in the experiment with KM12 colon was -13.7% (active).

Consider `CCCC/C=C/[C@@H]1C[C@H]1CCO`, for which the growth in the experiment with BT-549 breast was 96.8%; with MDA-MB-435 melanoma, 102%; in the experiment with SW-620 colon it was 102%; in the experiment on MCF7 breast, 87.5%; in the experiment with HCT-116 colon it was 90.6%; in the experiment with HCC-2998 colon, 102%. In the experiment on KM12 colon, the growth was 103%.
